This is a sample that favours compounds with a hit; in the whole collection about 3% have one here.
SARS PLpro yeast: SARS-CoV PLP inhibition in yeast; S. cerevisiae expressing SARS-CoV PLpro, growth rescue; Potency, µM (highest dose often 32.9 µM), for inactives: at the highest dose activity, positive = growth rescue, actives largely listed as activators; 330,000 compounds, 0.19% hits; AID 485353; calls by dose curve; further: 0% is about no effect; nearly all actives have a fitted effect of over 55% in size
Sm TGR block: S. mansoni TGR enzyme inhibition | AID 485364 | Potency, µM (top dose mostly 114 µM), for inactives: top-dose activity change, negative = inhibition, usual class: inhibitors | purified TGR, DTNB reduction, TNB absorbance 405 nm | 360,000 compounds, 3% hits | Q962Y6; active means well fitted inhibition curve with a large enough effect; inconclusive means small, poorly fitted or top-dose-only effect; inactive means no such curve, though single readings can be large or run the other way; further: on the % scale 0 is the no-effect control and ±100 the full control effect; nearly all actives have a fitted effect of over 60% in size
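Kinetic colorimetric format: TGR-catalysed, NADPH-driven DTNB reduction monitored via TNB absorbance. Enzyme dispensed at 20 nM; compound exposure 15 min at room temperature before reaction start.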
Starred values were filed as active, the others as inactive; ? = inconclusive; . = no result given; [ ] = dose if it differs, or a comment. Potency means the concentration at half of the fitted maximal effect.

SMILES	SARS PLpro yeast	Sm TGR block
COC(=O)c1cc(C(=O)OC)n(Cc2ccc(F)cc2)c1C	1%	2%
C/C(=N/NS(=O)(=O)c1cccc([N+](=O)[O-])c1)c1c[nH]c2ccccc12	2%	45µM*
O=C(CN1CCCCC1)c1ccccc1Cl	5%	-22%
Cc1ccnc(NC(c2ccccc2O)c2oc(CO)cc(=O)c2O)c1 (stereo not drawn)	?	1.8µM*
CN(C)c1cc(Nc2ccc(O)cc2)c([N+](=O)[O-])c2nonc12	6%	0%
COCCCN1C(=O)c2oc3ccccc3c(=O)c2C12C(=O)N(C)c1ccccc12 (stereo not drawn)	.	0%
C/C=C\C=C/C(=O)Nc1cccc(C2=NOC3(C2)C[C@@H](C(N)=O)N(C(=O)CCCCC)C3)c1 (stereo partly drawn)	1%	2.5µM*
OCCCc1nc2n(n1)C(c1ccccc1Cl)C=C(c1cccs1)N2 (stereo not drawn)	-2%	28µM*
Brc1ccc(C2=Nc3cccc4cccc(c34)N2)o1	-3%	?
CCOC(=O)c1ccc2c(c1)N(CC(=O)N(C)c1ccccc1)C(=O)c1ccccc1S2	.	2%
CCOC(=O)c1ccccc1Nc1cc(C)nc2nc(-c3ccco3)nn12	.	18µM*
O=C(c1nc(-c2ccc(Cl)cc2)n2c1CCCCC2)N1CCN(c2ccccc2F)CC1	.	6%
CCOc1ccc(CCNC(=O)C2CCN(c3ncnc4c3nc3n4CCCCC3)CC2)cc1	.	-11%
CCCc1ccc(S(=O)(=O)N2CCC(Oc3ccc(-n4cnnn4)cc3)CC2)cc1	.	2%
COc1ccc(NC(=S)NC(=O)/C=C/c2ccco2)c(OC)c1	-1%	?
CC1=CC(c2ccccc2)n2nc(N3C(=O)c4ccccc4C3=O)nc2N1 (stereo not drawn)	-5%	35µM*
COc1ccc(-c2nc(CCNC(=O)Cc3ccc(F)cc3)cs2)cc1	.	-3%
Clc1cccc(-c2ccc3ncnc(NCc4cccs4)c3c2)c1	1%	3%
CN(C)c1ccc(C(c2nnnn2CCOC(=O)Nc2ccc(Cl)cc2)N2CCOCC2)cc1 (stereo not drawn)	0%	25µM*
Cc1cc(Br)cc2c1N(Cc1ccccc1OC(C)C)C(=O)C2=O	.	-1%
O=C(c1ccc(Br)cc1)c1cc2ccc(O)cc2oc1=O	-7%	35µM*
CC(=O)n1cc([C@H]2C=C(C(=O)N3CCN(Cc4ccccc4)CC3)O[C@@H](OCc3ccc(CO)cc3)C2)c2ccccc21	-3%	18µM*
CCc1ccc(NC(=O)C(=O)NCCc2csc(-c3cccc(F)c3)n2)cc1	.	3%
Cc1ccc(C)c(CN2C(=O)c3ccccc3S(=O)(=O)c3ccc(C(=O)N4CCN(Cc5ccccc5)CC4)cc32)c1	.	-6%
Cc1cc2ncn(-c3ncccc3[N+](=O)[O-])c2cc1C	-27%	45µM*
SMILES	SARS PLpro yeast	Sm TGR block
O=C(C1=C[C@@H](c2ccc(Br)cc2)C[C@@H](OCCCCO)O1)N1CCN(Cc2ccc3c(c2)OCO3)CC1	-1%	-2%
O=C(/C=C/c1ccco1)OCC(=O)c1cccc([N+](=O)[O-])c1	-3%	-33%
Cc1cccc(C(=O)NC2CCN(C(=O)Nc3ccccc3C)CC2)c1	0%	14%
O=C(COc1ccc(F)cc1)NCC(c1ccc(Cl)cc1)N1CCCCC1 (stereo not drawn)	.	6%
Cc1ccc(C(=S)NCS(=O)(=O)c2ccc(C)cc2)cc1	4%	2.8µM*
O=C1C(Cl)=C(Nc2ccc3cn[nH]c3c2)C(=O)c2ccccc21	-5%	0.32µM*
O=C(Nc1ccc(F)cc1)c1ncn(-c2ccccc2)n1	.	5%
CCc1nn(CC(=O)NCCc2ccc(Cl)cc2)c(=O)c2cc3ccccc3n12	.	0%
O=C(Nc1ccc(C(=O)OCc2cc(=O)n3c4c(sc3n2)CCCC4)cc1)c1ccccc1	.	6%
O=C(CCN1CCc2ccccc21)c1ccc2c(c1)OCCO2	0%	?
CCc1ccc(NC(=O)Cn2c(=O)nc(-c3ccccc3F)c3cc(Cl)ccc32)cc1	.	22%
CCc1ccc(CNC(=O)C(CC)n2nc(C)c3c(C)n(-c4ccccc4)nc3c2=O)cc1 (stereo not drawn)	.	26%
Cc1ccc(Cl)cc1N1CCN(C(=O)c2c(C)oc3ncnc(N4CCOCC4)c23)CC1	.	2%
CCOc1ccc(CN(C(=O)c2nc(SC)ncc2Cl)C2CCS(=O)(=O)C2)cc1 (stereo not drawn)	.	15%
C#CCOCCOCCOCCNc1nc(N2CCN(C(=O)C([C@@H](C)CC)n3cc(C(N)CO)nn3)CC2)nc(N2CCN(C(=O)[C@H](CCC(=O)O)n3cc(C(N)Cc4ccc(O)cc4)nn3)CC2)n1 (stereo partly drawn)	-3%	?
O=C(CCC(=O)N(Cc1ccco1)C(C(=O)NC1CCCC1)c1ccncc1)Nc1cccnc1 (stereo not drawn)	9%	25µM*
Cc1ccccc1CN1C(=O)c2ccccc2Sc2ccc(C(=O)OCc3ccco3)cc21	.	31%
Cc1ccc(-n2c(=S)[nH]c3nc4c(cc3c2=O)COC(C)(C)C4)cc1	17%	9%
c1ccc2[nH]c(CCCc3nc4ccccc4[nH]3)nc2c1	-8%	-12%
Cc1cc(NC(=O)Cc2ccc(Br)cc2)no1	-2%	14%
COc1cc(-c2nc(S(=O)(=O)c3ccc(Br)cc3)c(N3CCOCC3)o2)cc(OC)c1OC	.	2%
COCCCNC(=S)Nc1ccc(C)cc1[N+](=O)[O-]	-1%	45µM*
CCN(CC(=O)Nc1ccc(Br)cc1)CC(=O)Nc1cc(C)on1	2%	50µM*
CCCS(=O)(=O)c1nc(S(=O)(=O)c2ccc(C)cc2)c(N2CC(C)OC(C)C2)s1 (stereo not drawn)	1%	18µM*
CNS(=O)(=O)c1cn(CC(=O)Nc2cccc(C(F)(F)F)c2)cc1S(=O)(=O)NC	.	0%
SMILES	SARS PLpro yeast	Sm TGR block
CC(=O)Cc1cc(O)c2ccccc2c1OC(=O)c1ccccc1	-1%	.
Cc1cc(NC(=O)CSc2ncnc3sccc23)no1	0%	2%
COc1ccc(NC(=O)C(C)n2nnc3sc(-c4ccccc4)cc3c2=O)cc1Cl (stereo not drawn)	.	-9%
Cc1cccc(C)c1Nc1c(-c2ccc(O)cc2)nc2sccn12	.	-33%
CCCNS(=O)(=O)c1cc(-c2nnc3c4ccccc4c(C)nn23)ccc1OC	.	-2%
Cc1ccc(N(CC(=O)NCC2CCCO2)C(=O)CCC(=O)Nc2ccccn2)cc1C (stereo not drawn)	14%	79µM*
Cn1cnc2c(N3CCCCC3)nccc21	3%	-7%
COc1cc2c(cc1OC)C1O[C@](CCCCN3C(=O)c4ccccc4C3=O)(C2)OC2=C1C(=O)CC(C)(C)C2	?	4.5µM*
Cc1cccc(C(=O)Nc2ccc(OCc3cc(=O)n4ccsc4n3)cc2)c1	.	4%
COc1ccc(NC(=O)Cc2ccc(NC(=O)N3CCCCc4ccccc43)cc2)c(OC)c1	.	5%
CCOc1ccccc1NC(=O)CCc1c(C)nc2cc(-c3ccccc3)nn2c1C	.	-4%
O=S(=O)(Nn1c(O)c(C=C2N=c3ccccc3=N2)sc1=S)c1ccccc1	0%	11µM*
COC(=O)c1ccccc1NC(=O)COC(=O)/C=C/c1ccco1	-1%	25µM*
COC(=O)CSc1nc2c(c(-c3ccc(O)cc3)c1C#N)CCCC2	-2%	.
COc1cc(NC(=O)c2cc(Cl)c(OC)c(Cl)c2)ccc1NC(=O)c1cc2ccccc2o1	.	-2%
COC(=O)c1cc(O)cc(OC)c1C(=O)c1c(O)cc(C)cc1O	1%	-30%
O=S(=O)(c1ccccc1)c1nc(-c2ccccc2Cl)oc1NCCN1CCOCC1	20%	-19%
COc1cc(NC(=O)C2CCN(c3nc4ccccc4nc3C(F)(F)F)CC2)cc(OC)c1	.	8%
COc1cccc(NC(=O)Cn2cc(S(=O)(=O)Cc3ccccc3F)c3ccccc32)c1	.	-1%
